Pf growth 96h: P. falciparum growth inhibition at 96 hour, primary screen for plastid delayed-death inhibitors. hit rate 6.9% among 320,000. Potency, µM (doses to about 28.7 µM), inactives show at the highest dose activity change, negative = inhibition, actives largely listed as inhibitors. P. falciparum luciferase reporter growth, 96 h; further: on the % scale 0 is the no-effect control and ±100 the full control effect
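Two-generation exposure (96 h) targets delayed-death phenotype. Reporter parasites carrying integrated firefly luciferase, in red cells at 2% hematocrit and 0.05% parasitemia final, kept at 37 C, 5% CO2; luminescence loss indicates inhibition.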
AMA1 RON2 block: AMA1-RON2 (P. falciparum) interaction inhibition; AID 720542; Potency, µM (titrated, usually from 58.2 µM), without a hit: at the highest dose activity change, negative = inhibition, hits mostly inhibitors; hit rate 0.2% among 360,000; AlphaScreen AMA1-biotinylated RON2 peptide binding;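 further: 0% = vehicle wells and -100% = peptide control; nearly all actives have a fitted effect of over 45% in size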
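AMA1 (3D7) with his tag at 25 nM final met compounds first, then biotinylated RON2 peptide at 25 nM; detection used donor plus acceptor beads, 10 µg/mL apiece, read by AlphaScreen after 30 min at room temperature.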
SARS PLpro yeast: blocks SARS-CoV papain-like protease in a yeast assay | S. cerevisiae expressing SARS-CoV PLpro, growth rescue | AID 485353 | Potency, µM (highest dose often 32.9 µM), without a hit: top-dose activity, positive = growth rescue, actives largely listed as activators | hit rate 0.19% among 330,000; calls by dose curve; further: 0% is about no effect; nearly all actives have a fitted effect of over 55% in size
Pf growth 48h: P. falciparum growth inhibition at 48 hours (one generation); P. falciparum luciferase growth in erythrocytes, 48 h; Potency, µM (titrated, usually from 28.7 µM), without a hit: at the top dose activity change, negative = inhibition, most hits filed as inhibitors; hit rate 5.9% among 310,000; further: on the % scale 0 is the no-effect control and ±100 the full control effect
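Luminescence readout; reporter = integrated firefly luciferase in P. falciparum. RBC culture at 2% hematocrit, 0.1% parasitemia final, 37 C/5% CO2; decreased signal taken as growth inhibition.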
An asterisk follows results filed as active; ? = inconclusive; . = no result shown; [ ] = remark or other dose. Hits are enriched below; roughly 9.4% of the tested compounds scored in any of these assays. Unless noted, the call rests on the fitted dose curve; in most records, active means well fitted curve in the direction sought with a large enough effect; inconclusive means small, poorly fitted or top-dose-only effect, or another doubt; inactive means no such curve, though single readings can be large; an effect the other way counts as inactive or inconclusive. Potency means the concentration at half of the fitted maximal effect.

SMILES	Pf growth 96h	AMA1 RON2 block	SARS PLpro yeast	Pf growth 48h
CC(=O)NCc1nc2ccccc2n1Cc1ccccc1C	?	6%	-4%	-8%
O=C(NNc1nc2c(F)cccc2s1)C1COc2ccccc2O1 (centres undefined)	80%	37%	0%	44%
O=C(Nc1ccc(F)cc1)c1cccnc1NCCc1ccccc1	3.7µM*	12%	-44%	?
CCn1c(C)csc1=NC(=O)c1ccccc1O	1.7µM*	13%	-13%	111%
COc1ccc(-c2ccc3c(N)c(C(=O)NC(C)C)sc3n2)cc1OC	?	7%	-1%	?
COc1cc(C(=O)NC2CCN(CC(=O)NC3CCCCC3C)CC2)cc(OC)c1OC (centres undefined)	?	6%	-7%	-16%
NS(=O)(=O)c1cccc(C(=O)NC2CCSc3ccccc32)c1 (centres undefined)	8%	-12%	-1%	-23%
CCN(CC)CCCNc1nc(CN2CCOCC2)nc2sc3c(c12)CCC3	?	22%	4%	2%
O=c1[nH]c(CSc2nnnn2-c2ccc(Cl)cc2)nc2ccccc12	15%	1%	2%	10%
CCn1cnc2c1c(=O)n(Cc1cccc([N+](=O)[O-])c1)c(=O)n2Cc1ccccc1	?	-16%	5%	8.3µM*
